Compound activity deposited in PubChem by National Center for Advancing Translational Sciences (NCATS).
Hits are enriched below; roughly 6% of the tested compounds scored in any of these assays.
DRD3 agonist = agonists of human D3 dopamine receptor. P35462. D3R DiscoveRx beta-arrestin cells, luminescence, 90 min. max activation, %. actives 0.58% (n = 410,000); in the data active means max activation above about 30%; further: 0% is about no effect
Target sequence (P35462 whole entry, looked up): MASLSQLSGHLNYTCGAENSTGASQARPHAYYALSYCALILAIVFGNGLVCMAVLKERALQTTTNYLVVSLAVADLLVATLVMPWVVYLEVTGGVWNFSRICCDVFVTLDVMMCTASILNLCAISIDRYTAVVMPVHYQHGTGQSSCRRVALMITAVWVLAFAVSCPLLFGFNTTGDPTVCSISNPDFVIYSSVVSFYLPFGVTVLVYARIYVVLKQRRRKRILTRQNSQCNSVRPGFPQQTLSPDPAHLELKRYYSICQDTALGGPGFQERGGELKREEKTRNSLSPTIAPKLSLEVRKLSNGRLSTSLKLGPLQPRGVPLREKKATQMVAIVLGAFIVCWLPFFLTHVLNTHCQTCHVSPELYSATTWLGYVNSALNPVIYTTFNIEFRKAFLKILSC
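Agonist mode: compounds and dopamine controls were applied to plated cells for 90 min at 37 degrees C after an overnight attachment at 1500 cells/well. Luminescent read-out followed 30 - 60 minutes at room temperature with DiscoveRx detection reagent.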
D1 antag = antagonists of human D1 dopamine receptor; actives 3.2% (n = 360,000); activity change, negative = inhibition, % at 10 µM; HEK293 TREx D1 cells, calcium flux, dopamine EC80; stronger effect = lower value; P21728; in the data active means activity change below about -30%; further: on the % scale 0 is the no-effect control and ±100 the full control effect
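Inducible Hek293 Trex D1 cells (tetracycline, overnight, 30 C). Calcium dye 30–90 min RT. Antagonist mode: EC80 dopamine added after 180 s compound read.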
D1 ag = human D1 receptor agonism. HEK293 T-REx D1 cells, calcium flux, agonist mode. activation, % at 2 µM. actives 1% (n = 360,000). AID 504660; in the data active means activation above about 30%; further: 0% is about no effect
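Tetracycline-induced HEK293 TREx D1 cells, force-coupled to calcium signalling, were dye-loaded with a no-wash calcium kit. Compound was pin-added after a 10 s baseline. Fluorescence was read kinetically at 1 cycle/s for 180 s, with calcium rises flagged as agonism.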
D1 potentiator = human D1 dopamine receptor positive modulation | actives 0.036% (n = 360,000) | potentiation, % at 10 µM | HEK293 TREx D1 cells, calcium flux, dopamine EC20 potentiation | P21728; in the data active means potentiation above about 30%; further: 0% is about no effect
D3 antag = D3 dopamine receptor (human) antagonism. P35462. max response, negative = inhibition, %. actives 2.5% (n = 360,000). AID 652054. D3R cells, DiscoveRx beta-arrestin luminescence, antagonist mode; stronger effect = lower value; in the data active means max response below about -50%; further: on the % scale 0 is the no-effect control and ±100 the full control effect
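Cells plated overnight at 1500 cells/well, then exposed to library compounds with dopamine controls for 90 minutes at 37 degrees C. DiscoveRx reagent added for 30–60 minutes at room temperature; luminescence read, quantitative HTS format.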
* marks the source's active call; other numbers are inactive results; ? = inconclusive; / = not tested or not shown; ! = not confirmed by another sample.

SMILES | DRD3 agonist | D1 antag | D1 ag | D1 potentiator | D3 antag
Cc1cccc(NC(=O)CSC2=NN3CCCC(=O)N=C3S2)c1C | 0 | -33* | 1 | -8 | 5
CCCCN(CC)CCCNC(=O)c1cc2cc3ccc(OC)cc3nc2o1 | -1 | 11 | 1 | -4 | -72*
CCN1CCN(C(=S)c2ccc(SC)cc2)CC1 | -11 | 3 | 0 | -1 | -85*
O=C(N/N=C/c1c(O)n(Cc2ccccc2)c(=O)c2ccccc12)c1cccnc1 | 5 | 10 | 47* | 4 | 40
N#C/C(=N\Nc1ccc(F)cc1)C(=O)C1CC1 | 4 | -7 | 14 | 3 | -9
OCC1(Cc2ccccc2Cl)CCN(C/C=C/c2ccccc2)CC1 | -20 | -4 | 23 | -5 | -78*
Cc1cnc(CN(C)C(=O)c2ccc3oc(Cc4ccccc4)nc3c2)[nH]1 | -6 | 10 | 0 | -1 | -14
COC(=O)/C=c1/s/c(=C(\C#N)C(=O)NCc2ccco2)n(-c2ccccc2)c1=O | -2 | -33* | 1 | -2 | 2
CCN(CC)C(=O)C1CCN(S(=O)(=O)c2ccc3oc4ccccc4c3c2)CC1 | 20 | -36* | 7 | 2 | 55
COc1ccc(OCCCCn2c(CO)nc3ccccc32)cc1 | 18 | -53* | 13 | -2 | 22
CC1(C)Cc2cccc(OCC(=O)OCC(=O)Nc3ccccc3)c2O1 | -13 | 4 | 3 | 2 | -22
O=C(C1=C[C@H](c2csc3ccccc23)C[C@H](OCc2ccc(CO)cc2)O1)N1CCN(Cc2ccccc2)CC1 | 0 | -6 | 6 | -3 | ?
CC(C(=O)Nc1ccccc1)n1nnc2sc3c(c2c1=O)CCCC3 (configuration not stated) | -14 | 1 | -1 | 7 | /
N#Cc1c(Nc2ccccc2Cl)s[nH]c1=O | -3 | -13 | 2 | 1 | -65*
CCCCCCSc1ccc(-c2nc3cnccn3c2NCCCC)cc1 | 63* | / | / | / | 159
NC(=O)NS(=O)(=O)c1ccc(N)cc1 | 4 | / | / | / | /
Cc1cc2nc(C(C)(C)C)c(Cc3ccccc3)n2c(C)c1Br | -21 | / | / | / | -97*
Cc1cc(C)cc(C(O)c2ncc(-c3ccc4ccccc4c3)[nH]2)c1 (configuration not stated) | -12 | / | / | / | -56*
Cn1ccc2cc(S(=O)(=O)N3CCN(C(=O)Nc4cccc(F)c4)CC3)ccc21 | 0 | -26 | 0 | -1 | /
CCOC(=O)Cn1c(=O)oc2cc(S(=O)(=O)N3CCN(c4ccc(C(C)=O)cc4)CC3)ccc21 | -3 | -43* | 9 | -5 | /
Cc1ccc(C(=O)OCC(=O)NCc2ccc(Cl)cc2)s1 | -4 | / | / | / | 0
c1ccc(COc2cccc(-c3cc4nc(NCCc5ccncc5)ccn4n3)c2)cc1 | 88* | / | / | / | 77
COc1ccc(CC(=O)NNC2=Nc3cccc4cccc2c34)cc1 | -22 | 14 | 4 | 1 | -79*
COc1ccc(Cl)cc1C(=O)NCCS(=O)(=O)N1CCN(c2ccccc2OC)CC1 | 8 | 15 | 0 | -1 | /
CC(CN1CCN(Cc2ccccc2)CC1)c1ccccc1 (configuration not stated) | -4 | -5 | 1 | -6 | 0
SMILES | DRD3 agonist | D1 antag | D1 ag | D1 potentiator | D3 antag
Cc1noc(/C=C/c2ccco2)c1S(=O)(=O)N1CCC(C(=O)Nc2ccc(F)cc2F)CC1 | -8 | -1 | 3 | 3 | /
O=C(CN1CCN(c2ccccn2)CC1)N1c2ccccc2Sc2ccc(C(F)(F)F)cc21 | -9 | 21 | 7 | -3 | -62*
COc1ccc(NC(=O)CSc2nc3ccccc3n2CC(=O)NCc2ccc(F)cc2)cc1 | -15 | 6 | -1 | 0 | /
CN(c1ccccc1)C(CNS(=O)(=O)c1ccccc1)c1ccccc1 (configuration not stated) | 7 | 7 | 3 | -2 | /
CCCCOc1ccc(C2C(=O)N(C3CCCCC3)CC(=O)N2C2CCCCC2)cc1 (configuration not stated) | 14 | 11 | -4 | -1 | /
CCCn1cc2c(c1-c1ccc(C)cc1)c(=O)n(C)c(=O)n2C | 3 | -7 | 3 | -8 | 5
c1ccc(-c2ccc(-c3nc(-c4ccncc4)no3)cc2)cc1 | 45* | -2 | 1 | -5 | 38
Cc1nn(-c2cc(C(F)(F)F)ccc2Cl)c2nc(C(Cl)(Cl)Cl)[nH]c(=O)c12 | 14 | -38* | 4 | -16 | -24
CC(=O)CN1C(=O)NC2(CCCc3ccccc32)C1=O (configuration not stated) | 5 | 11 | 1 | 7 | 8
COc1ccc(S(=O)(=O)Nc2ccc(-c3cn4c(C)csc4n3)cc2)cc1 | -1 | -72* | 1 | -4 | /
O=C(Nc1ccc(C(F)(F)F)cc1)C1CCN(c2cnccn2)CC1 | -2 | -56*! | 5 | -4 | -6
COCCCNC(=O)CSc1nc2c(sc3ccccc32)c(=O)n1CCc1ccccc1 | -5 | 6 | 0 | -2 | /
Cc1csc(-c2nc3ccccc3n2C(C(=O)Nc2c(C)cccc2C)C2CC2)c1 (configuration not stated) | -3 | / | / | / | -2
FC(F)(F)c1cccc(NC(=S)NCc2ccc(Cl)cc2)c1 | -11 | -51* | 24 | -8 | 7
COc1ccc2cc(C(=O)Nc3ccc(O)cc3)sc(=O)c2c1OC | -25 | -1 | -2 | -10 | -21
O=S(=O)(c1ccc(-c2cc(C(F)(F)F)on2)s1)N1CCN(c2cccc(Cl)c2)CC1 | -7 | -5 | 3 | -4 | /
Cc1ccccc1C(c1ncccc1C)N(C)C(=O)C1CCN(CCOc2ccc(Cl)cc2Cl)CC1 (configuration not stated) | 20 | / | / | / | -21
COc1ccc(CNC(=O)c2ccc(-c3nc(CSc4ccccc4)c(C)o3)cc2)c(OC)c1 | 0 | -8 | 3 | -2 | /
Cc1cc(C)c(CN2CCC(n3nccc3NC(=O)c3ccccc3Cl)CC2)cc1C | -12 | -14 | 3 | -4 | -52*
O=c1[nH]c(CN2CCN(C/C=C/c3ccccc3)CC2)nc2cc(Cl)ccc12 | -20 | 17 | 8 | -7 | -53*
CN(C)C(CNC(=O)c1ccc(Br)cc1)c1ccco1 (configuration not stated) | -25 | -3 | 0 | -6 | -63*
Nc1cc2c(cc1C(=O)c1ccc(Cl)cc1)OCCO2 | -6 | 2 | 2 | 2 | -3
CCN(CC)C(=O)C1CCCN(C(=O)c2cc(COc3cccc(OC)c3)on2)C1 (configuration not stated) | -6 | 7 | 2 | 5 | 3
O=C(c1ccccc1)N1N=C(c2ccccc2)CC1c1cccs1 (configuration not stated) | 6 | -67* | 4 | -9 | 2
